These results are taken from PubChem BioAssay (NCI).

Each structure is given as a SMILES string. About 83,000 compounds went through this panel and 20% of them were active in at least one assay; those are over-represented in the sample as a whole.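 Percent growth is the endpoint: 0 to 100 indicates growth inhibition (40 means 60% inhibition), 0 means no net growth, and negative values indicate cell death.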 A number with no mark means an inactive call. Calls of active or inactive are those of the source. Rule for the calls: active = growth percent below 10; inactive = the rest.

Some test systems named below: DU-145 prostate; K-562 leukemia; MALME-3M melanoma; MDA-MB-231 breast; RXF 393 renal; SF-268 CNS; SF-295 CNS; SF-539 CNS; UACC-257 melanoma; M14 melanoma; HCT-15 colon; HT29 colon; SNB-75 CNS; SNB-19 CNS; U251 CNS; PC-3 prostate; SK-MEL-5 melanoma; UACC-62 melanoma; LOX IMVI melanoma; SK-MEL-28 melanoma.
What all share (test): NCI-60 one-dose screen, 48 h (100 = growth as untreated, 0 = no growth, -100 = all killed)
Common to all, as to details: 10 µM unless noted

For the compound `Nn1c(CN2CCN(c3cc4c(cc3F)c(=O)c(C(=O)O)cn4C3CC3)CC2)n[nH]c1=S`, the growth was 107% with DU-145 prostate; 101% with K-562 leukemia; 94.6% in the assay on MALME-3M melanoma; 107% in the assay on MDA-MB-231 breast; 109% in the assay on RXF 393 renal; 95.9% in the assay with SF-268 CNS. The growth in the assay on SF-295 CNS is 102%; in the assay on SF-539 CNS it was 99.3%; in the assay on UACC-257 melanoma, 111%; in the assay on M14 melanoma, 105%; with HCT-15 colon, 106%; in the assay on HT29 colon it was 97.8%. The growth in the assay with SNB-75 CNS was 86.4%; in the assay with SNB-19 CNS, 99.6%; in the assay on U251 CNS it was 112%; in the assay on PC-3 prostate it was 105%; in the assay on SK-MEL-5 melanoma, 97.5%; in the assay with UACC-62 melanoma it was 93.9%. The growth was 103% in the assay with LOX IMVI melanoma and 109% in the assay with SK-MEL-28 melanoma.
Regarding `O=C(Nc1ccc(-n2cc(-c3ccncc3)c(-c3ccc(O)c(Cl)c3)n2)cc1)Nc1ccc(Cl)c(C(F)(F)F)c1`, the growth in the assay on DU-145 prostate was 29.5%; in the assay with K-562 leukemia, 17.1%; in the assay with MALME-3M melanoma it was 13.3%; with MDA-MB-231 breast, -39.7% (active); in the assay on RXF 393 renal it was -74.4% (active); with SF-268 CNS, 18.4%. In addition, the growth in the assay with SF-295 CNS was -10.3% (active); with SF-539 CNS it was 13.7%; in the assay on UACC-257 melanoma, 47.5%; with M14 melanoma, 7.1% (active); in the assay on HCT-15 colon it was 9.15% (active); with HT29 colon, 47.9%. Besides, the growth is 28% in the assay on SNB-75 CNS; 27.7% with SNB-19 CNS; 5.79% (active) in the assay on U251 CNS; 1.79% (active) in the assay on PC-3 prostate; -73.6% (active) in the assay on SK-MEL-5 melanoma; 9.18% (active) with UACC-62 melanoma. Further, the growth with LOX IMVI melanoma was 16.6%; in the assay on SK-MEL-28 melanoma, 20.1%.
Take `COc1ccc(Cn2cc3c(c2-c2cc(OC)c(OC)c(OC)c2)CCc2c(CO)noc2-3)cc1`: the growth was 19.4% in the assay with DU-145 prostate; 7.1% (active) in the assay with K-562 leukemia; 94.8% with MALME-3M melanoma; 18% in the assay with MDA-MB-231 breast; 2.44% (active) with RXF 393 renal; 43% in the assay with SF-268 CNS. Also, the growth in the assay on SF-295 CNS was 14.8%; in the assay on SF-539 CNS, 3.55% (active); in the assay with UACC-257 melanoma it was 64.6%; in the assay with M14 melanoma, 7.98% (active); with HCT-15 colon, 17.6%; in the assay with HT29 colon, 8.14% (active). Besides, the growth in the assay with SNB-75 CNS was 40%; in the assay with SNB-19 CNS, 30.2%; in the assay on U251 CNS, 11.2%; with PC-3 prostate it was 26.5%; in the assay on SK-MEL-5 melanoma, 5.04% (active); in the assay on UACC-62 melanoma it was 12.7%. Besides, the results for the growth in the assay on LOX IMVI melanoma and in the assay on SK-MEL-28 melanoma were 30.6% and 54%, respectively.
On to `COc1cc(-c2nc3ccccc3s2)ccc1OCc1nc2n(n1)S(=O)(=O)c1ccccc1N2C`, for which the growth in the assay on DU-145 prostate was 87.7%; in the assay with K-562 leukemia it was 71.1%; in the assay with MALME-3M melanoma it was 39.4%; with MDA-MB-231 breast, 84.6%; in the assay with RXF 393 renal it was 58.3%; with SF-268 CNS, 94.4%. Also, the growth with SF-295 CNS is 61.3%; with SF-539 CNS, 52.4%; with UACC-257 melanoma, 104%; in the assay on M14 melanoma it was 76.8%; with HCT-15 colon, 91.5%; in the assay with HT29 colon it was 100%. For the same compound, the growth in the assay with SNB-75 CNS is 41%; in the assay with SNB-19 CNS, 91%; with U251 CNS, 73.2%; in the assay on PC-3 prostate it was 80.8%; in the assay with SK-MEL-5 melanoma, 82.1%; in the assay with UACC-62 melanoma it was 103%. The growth with LOX IMVI melanoma was 72.3%; with SK-MEL-28 melanoma, 103%.
As to `O=C(Nc1ccc(-n2ccc3c(NC(=O)c4ccccc4)ncnc32)cc1)Nc1ccc(Cl)c(Cl)c1`, the growth is -12.3% (active) in the assay with DU-145 prostate; -39.8% (active) in the assay on K-562 leukemia; 7.71% (active) in the assay with MALME-3M melanoma; 26.7% in the assay on MDA-MB-231 breast; -18.2% (active) in the assay on RXF 393 renal; -20.7% (active) in the assay with SF-268 CNS. Also, the growth in the assay with SF-295 CNS is -8.32% (active); in the assay on SF-539 CNS it was -22.6% (active); with UACC-257 melanoma it was 8.87% (active); in the assay with M14 melanoma, 12%; with HCT-15 colon it was 0.689% (active); in the assay on HT29 colon, -58.2% (active). Further, the growth in the assay with SNB-75 CNS is -5.84% (active); with SNB-19 CNS, 15.6%; in the assay with U251 CNS, -58.6% (active); in the assay on PC-3 prostate it was -52.3% (active); in the assay on SK-MEL-5 melanoma, 13.7%; in the assay on UACC-62 melanoma, 48.5%. Also, the values for the growth in the assay on LOX IMVI melanoma and in the assay on SK-MEL-28 melanoma were 45.5% and 5.26% (active), respectively.
With `Cc1nccc2c3ccc(OCc4cn(-c5ccc(Br)cc5)nn4)cc3n(CCCc3ccccc3)c12`, the growth in the assay on DU-145 prostate was 48.6%; in the assay on K-562 leukemia, 14.9%; in the assay on MALME-3M melanoma it was -61.1% (active); with MDA-MB-231 breast it was -1.95% (active); in the assay on RXF 393 renal it was -26.2% (active); in the assay with SF-268 CNS, -15.5% (active). Also, the growth in the assay on SF-295 CNS is 98.2%; with SF-539 CNS it was -59.8% (active); in the assay on UACC-257 melanoma, -20% (active); with M14 melanoma, -81.7% (active); in the assay on HCT-15 colon, 60.5%; in the assay on HT29 colon it was 10.5%. Further, the growth was 26.7% in the assay on SNB-75 CNS; 56.1% in the assay on SNB-19 CNS; -61% (active) in the assay on U251 CNS; 14.1% in the assay on PC-3 prostate; 30.4% with SK-MEL-5 melanoma; 6.16% (active) in the assay with UACC-62 melanoma. For the same compound, the growth was -39.6% (active) in the assay on LOX IMVI melanoma and -67.6% (active) with SK-MEL-28 melanoma.
For the compound `CC(=S)Nc1ccccc1`, the growth was 103% with DU-145 prostate; 101% with K-562 leukemia; 89% with MALME-3M melanoma; 95.5% with MDA-MB-231 breast; 107% with RXF 393 renal; 107% with SF-268 CNS. Moreover, the growth with SF-295 CNS is 105%; in the assay on SF-539 CNS, 102%; in the assay with UACC-257 melanoma it was 82.7%; in the assay with M14 melanoma it was 96.6%; with HCT-15 colon it was 99.4%; with HT29 colon, 94.3%. In addition, the growth was 87.3% in the assay with SNB-75 CNS; 97.8% in the assay with SNB-19 CNS; 96.2% in the assay with U251 CNS; 84.9% with PC-3 prostate; 98% in the assay on SK-MEL-5 melanoma; 96.8% with UACC-62 melanoma. In addition, the growth was 91.2% with LOX IMVI melanoma and 112% in the assay with SK-MEL-28 melanoma.
